Inconclusive results are not listed. Values without a mark were called inactive. Active and inactive are the calls of the source. Calls come from the whole dose curve; as a rule, active = well fitted inhibition curve with a large enough effect; inconclusive = small, poorly fitted or top-dose-only effect; inactive = flat fitted curve, though single readings scatter. Where a SMILES comes first, the peptide text is derived from it. [ ]: non-standard residue; d: D form. ξ: configuration not given here. ξLac(3-iPr) = CC(C)CC(O)C(=O)O; NMeV = CN[CH](C(=O)O)C(C)C; βAla = NCCC(=O)O
% is set by controls: 0 for no effect and ±100 for the full control effect; potency is the fitted concentration of half-maximal effect.

In this experiment the test system is NIH3T3. The experiment can be described thus: Cytotoxic Profiling of Annotated Libraries Using Quantitative High-Throughput Screening (AID 1296008). Note: nearly all actives have a fitted effect of over 60% in size. Conditions: Five cell lines viability, CellTiter-Glo ATP luminescence, 48-72 h; max response: stronger effect = lower value. The method, boiled down: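 Cells exposed to compounds for 48 or 72 hr at 37 degrees Celsius. Viability read as ATP-coupled luminescence with CellTiter-Glo after 10 min at room temperature.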
(Cellular ATP, detected with luciferase, serves as a proxy for viable cell number.)
On to `Cc1[nH]c2ccccc2c1CCNC(=O)c1ccccc1F`, for which the max response is 2.05%.
The same measure, in the same setting: under `C/C=C/c1ccc2oc(-c3ccc(O)c(OC)c3)c(C)c2c1` stands -2.29%.
Take `NC(=O)[C@H](O[C@@H]1O[C@H](CO)[C@@H](O)[C@H](O)[C@H]1O)c1ccccc1`: the max response is 4.94%.
The same measure, in the same setting: as for `N[C@@]1(C(=O)O)CC[C@H]2[C@H](C(=O)O)[C@H]21`, the figure is 4.48%.
As for `COc1cc(C2c3cc4c(c(O)c3CC(CO)C2C(=O)O)OCO4)cc(OC)c1O` (stereo not drawn), the Potency is 2.82 µM (active).
Take `O=S(=O)(Nc1ccccn1)c1ccc(N=Cc2c(O)[nH]c3ccc4ncsc4c23)cc1`: the result was inactive.
`C[C@H](NC(c1cccc(C[P+](=O)O)c1)[C@H](C)O)c1ccc(Cl)c(Cl)c1` (stereo partly drawn): the max response is 3.54%.
Still for that read-out and setting: under `O=C1CSc2ccccc2N1Cc1cccc(C(F)(F)F)c1` stands 4.03%.
Still for that read-out and setting: as for `C/C=C1\[C@H](O[C@@H]2O[C@H](CO)[C@@H](O)[C@H](O)[C@H]2O)OC=C2C(=O)OCCc3ccc(O)c(c3)Oc3ccc(cc3)CCOC(=O)C[C@H]21`, the figure is -1.53%.
For `CN1CCN(Cc2ccc(-c3cnc4[nH]cc(-c5ccc6[nH]ccc6c5)c4c3)cc2)CC1`, the Potency was 14.6 µM (active).
`CC/C=C\C/C=C\C/C=C\CCCCCCCC(=O)OCC(O)COC1OC(CO)C(O)C(O)C1O` (stereo not drawn): the max response is -3.16%.
Turning to `Cc1cc(Nc2cc(N3CCN(C)CC3)nc(/C=C/c3ccccc3)n2)n[nH]1`, the Potency was 2.31 µM (active).
Consider `CC(C)C(CO)Nc1nc(Nc2ccc(C(=O)O)c(Cl)c2)c2ncn(C(C)C)c2n1` (stereo not drawn), for which the max response is -3.63%.
Take `COc1cc(Nc2nc3ccccc3nc2NS(=O)(=O)c2ccc(NC(=O)c3ccc(OC)c(C)c3)cc2)cc(OC)c1`: the compound was classed as inactive.
Consider `Cc1c2cc(c(C(=O)O)c1C)OC1OC(C(O)C(O)C1O)C(O)C(O)C1OC(O2)C(O)C(O)C1O` (stereo not drawn), for which the compound was called inactive.
Regarding `CC(=O)OC[C@@]12C(=O)C[C@@H](C)[C@]3(C[C@@H](c4ccoc4)O[C@H]3OC(C)=O)[C@H]1CCC[C@]21CO1`, the max response was 3.02%.
Still for that read-out and setting: as for `CNC(=S)NS(=O)(=O)c1cc(CCNC(=O)c2cc(Cl)ccc2OC)ccc1OC`, the figure is -5.29%.
On to `Cc1[nH]nc(C(F)(F)F)c1Cc1sc2c(c1C(=O)N1C[C@](C)(O)CO1)c(=O)n(C)c(=O)n2C(C)C`, for which the Potency was 13 µM (active).
As to `O=C1OCc2cc3cccc(O[C@@H]4O[C@H](CO)[C@@H](O)[C@H](O)[C@H]4O)c3c(O)c21`, the max response is 0.153%.
For `C[C@@H]1C(=O)O[C@H]2[C@@H](O)C34[C@H]5C[C@@H](C(C)(C)C)C36[C@@H](OC(=O)[C@@H]6O)O[C@@]4(C(=O)O5)[C@@]12O` (stereo partly drawn), the max response is -0.498%.
Still for that read-out and setting: under `CC1OC(O[C@H]2CC[C@@]3(C)C(CC[C@]4(C)C3CC=C3C5CC(C)(C)CC[C@]5(C(=O)OC5OC(CO)C(OC6OC(COC7OCC(O)C(O)C7O)C(O)C(O)C6O)C(O)C5O)CC[C@]34C)C2(C)C)C(O)C(O)C1OC1OCC(OC2OCC(O)C(O)C2O)C(O)C1O` (stereo partly drawn) stands -4.7%; under `CC(C)Oc1ccc(C(=O)NC(CNC(=O)CN(C)C)Cc2ccc(-c3cn4cccc(C(C)O)c4n3)cc2)cc1Cl` (stereo not drawn), -19.5%.
As to `CC[C@@](C)(Nc1ccnc(-c2c[nH]c3ncccc23)n1)C(=O)NCC(F)(F)F`, the Potency was 14.6 µM (active).
As for `C=C(C(=O)OC)C1C(O)CC2(C)C(=O)CCC(O)(CO)C2C1O` (stereo not drawn), the compound was classed as inactive.
On to `COc1cc2ncnc(Nc3ccc(O)cc3)c2cc1OC`, for which the max response is 2.24%.
Regarding `CC(=O)NCC(=O)N1C2CCC1c1cc(Nc3ncc(C(F)(F)F)c(NC4CCC4)n3)ccc12` (stereo not drawn), the Potency is 1.3 µM (active).
`CNC(=O)c1ccccc1Nc1nc(Nc2ccc3c(c2OC)CCCC(N2CCN(CCO)CC2)C3)ncc1Cl` (stereo not drawn): the Potency is 9.2 µM (active).
With `CCN1CCN(Cc2ccc(Nc3ncc(F)c(-c4cc(F)c5nc(C)n(C(C)C)c5c4)n3)nc2)CC1`, the max response was 1.34%.
Turning to `C[C@H](C(=O)NC1CCCC1)N(C(=O)Cn1nnc(-c2ccc3c(c2)OCO3)n1)C1CCCCC1`, the outcome was inactive.
On the same count and under the same terms, under `COc1cc2c3c(cc4ccccc4c3c1O)NC2=O` stands “inactive”.
For the compound `CCNC(=O)C1OC(n2cnc3c(N)nc(NCCc4ccc(CCC(=O)O)cc4)nc32)C(O)C1O` (stereo not drawn), the max response is -0.422%.
On the same count and under the same terms, as for `CCN1CCN(Cc2ccc(NC(=O)Nc3ccc(Oc4cc(NC)ncn4)cc3)cc2C(F)(F)F)CC1`, the figure is -75.2%; as for `CC(C)CC1OC(=O)C2CCCN2C(=O)CCNC(=O)C(Cc2ccccc2)NC(=O)C(C(C)C)N(C)C(=O)C(C(C)C)N(C)C1=O` (stereo not drawn) (cyclo([ξLac(3-iPr)][NMeV][NMeV]F[βAla]P); configuration not given here), 0.588%.

Values taken from PubChem BioAssay (NCATS).
